# Compounds with a hit are over-represented: about 19% of the library has one in this group of screens.
# DT40 TDP1 CPT = qHTS for Inhibitors of human tyrosyl-DNA phosphodiesterase 1 (TDP1): qHTS in cells in presence of CPT. chicken DT40 Tdp1-/-;hTDP1 cells + 20 nM CPT, ATP luminescence, 48 h. AID 686979, 2013. hit rate 12% among 420,000. Potency, µM (titrated, usually from 46.2 µM), for the others: top-dose activity change, negative = growth inhibition, actives largely listed as inhibitors; further: potency means the concentration at half of the fitted maximal effect; nearly all actives have a fitted effect of over 55% in size
#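 Chicken DT40 Tdp1-/- cells stably complemented with human TDP1 were seeded at 400 cells/well in medium containing 20 nM camptothecin, exposed to pin-transferred compounds, and grown at 37 °C for at least 48 hr. Viability was read as ATP luminescence.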
# TDP1 cell noCPT = qHTS for Inhibitors of human tyrosyl-DNA phosphodiesterase 1 (TDP1): qHTS in cells in absence of CPT; AID 686978, 2013; Potency, µM (top dose mostly 46.2 µM), for the others: at the top dose activity change, negative = growth inhibition, usual class: inhibitors; DT40 Tdp1-/- hTDP1 cells, no CPT, ATP luminescence, 48 h; hit rate 15% among 420,000; further: potency means the concentration at half of the fitted maximal effect; nearly all actives have a fitted effect of over 55% in size
#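 DT40 Tdp1-/-;hTDP1 cells, no CPT (DMSO vehicle only), 400 cells/well; compounds pin-transferred; ≥48 hr, 37 °C; CellTiter-Glo 30 min RT dark, luminescence read.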
# HT1080-NT tox = qHTS for induction of synthetic lethality in tumor cells producing 2HG: qHTS for the HT-1080-NT fibrosarcoma cell line; hit rate 1.6% among 360,000; Potency, µM (top dose mostly 46.1 µM), for inactives: top-dose activity, negative = less viability, hits mostly cytotoxic; HT-1080-NT fibrosarcoma viability, CellTiter-Glo ATP luminescence, 48 h;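 further: NT is the 2HG producing partner of a matched IDH1 knockdown line; potency means the concentration at half of the fitted maximal effect; 0% = DMSO-treated cells and -100% = media-only wells without cells; nearly all actives have a fitted effect of over 55% in size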
#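 HT-1080-NT; 750 cells/well; 5% FBS RPMI; 48 h compound, 37 degrees C; CellTiter-Glo luminescence; curve fitting and curve-class assignment.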
# IL1B secr inh = qHTS for Inhibitors of Inflammasome Signaling: IL-1-beta AlphaLISA Primary Screen. THP-1 LPS/ATP IL-1B secretion, AlphaLISA, 16 h; hits give low values. activity change, % at 57.5 µM. hit rate 4.7% among 360,000. AID 743279, 2014; in the data active means activity change below about -50%; inconclusive means mostly about -30% to -49%
#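 Secreted IL-1B measured by AlphaLISA bead assay after 16 h compound exposure of THP-1 cells; compounds (final up to 57.5 uM) added 1 h before LPS (250 ng/mL) and ATP (1.25 mM) stimulation; lower signal means less secretion.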
# HT1080 IDH1KD tx = qHTS for induction of synthetic lethality in tumor cells producing 2HG: qHTS for the HT-1080-IDH1KD cell line; HT-1080 IDH1 knockdown viability, ATP luminescence, 48 h; Potency, µM (doses to about 46.1 µM), inactives show top-dose activity, negative = toxicity, hits mostly cytotoxic; hit rate 2% among 360,000;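 further: potency means the concentration at half of the fitted maximal effect; 0% = DMSO wells and -100% = cell-free medium wells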
#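 Viability of IDH1-knockdown HT-1080 fibrosarcoma cells was assessed by CellTiter-Glo after 48 h at 37 °C with titrated compound; concentration-effect curves were classified by fit quality and response size.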
# ELG1 repair inh = qHTS screen for small molecules that inhibit ELG1-dependent DNA repair in human embryonic kidney (HEK293T) cells expressing luciferase-tagged ELG1 | HEK293T ELG1-luciferase reporter, luminescence, 16 h; DNA damage induced by 5-fluorouridine | Potency, µM (doses to about 46.1 µM), for inactives: at the top dose activity change, negative = inhibition, most hits filed as inhibitors | hit rate 2.3% among 330,000 | AID 504467, 2011; further: potency means the concentration at half of the fitted maximal effect; nearly all actives have a fitted effect of over 55% in size
#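 Cells (2,000 per well) received 5-fluorouridine plus test compound or DMSO and were incubated 16 hr at 37 °C, 5% CO2. Luciferase activity was read by luminescence 30 min after ONE-Glo addition; signal suppression marked inhibition of damage-induced ELG1 function.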
# Active calls of the source: *; ? = inconclusive; . = not tested or not shown; [ ] = another dose, or the depositor's remark. Unless noted, the call rests on the fitted dose curve; in most records, active means well fitted curve in the direction sought with a large enough effect; inconclusive means small, poorly fitted or top-dose-only effect, or another doubt; inactive means no such curve, though single readings can be large; an effect the other way counts as inactive or inconclusive. Unless noted, on the % scale 0 is the no-effect control and ±100 the full control effect.
SMILES,DT40 TDP1 CPT,TDP1 cell noCPT,HT1080-NT tox,IL1B secr inh,HT1080 IDH1KD tx,ELG1 repair inh
COC(=O)[C@@H]1CCCN1Cc1ccc2c(c1)CN(Cc1cc(OC)c3c(c1)OCO3)CCO2,23%[9.04 µM],?,.,.,.,.
CCC(=O)Nc1cc(=O)[nH]c2nc(-c3ccc(Cl)cc3)nn12,?,18µM*,11%,17,2%,-1%
Cc1ccc(S(=O)(=O)N2CCN(C(=O)CCCOc3ccc(Cl)cc3C)CC2)cc1,?,?,-5%,-62*,-13%,?
COc1ccc(-c2nc3sc(CCNC(=O)c4ccc(C(C)(C)C)cc4)c(C)n3n2)cc1,?,8.2µM*,.,.,.,.
COc1ccccc1Nc1nc(NCc2ccco2)nc(N)c1[N+](=O)[O-],8%,?,-16%,.,-19%,18µM*
CCOc1ccccc1C(=O)NC1CC2CCCC(C1)N2Cc1ccc(C)cc1 (stereo unspecified),?,21µM*,-10%,2,3%,-7%
C=C1C(=O)[C@]23C[C@H]1CC[C@H]2[C@]1(C)[C@@H](O)CC[C@@](C)(C(=O)O)[C@H]1C[C@@H]3O,2.3µM*,2.9µM*,?,-75*,?,.
COc1ccc(-c2csc(NC(=O)c3ccc(C(C)(C)C)cc3)c2C(=O)O)cc1,3.7µM*,3.3µM*,?,-26,?,.
Cc1nn(-c2ccccc2)c(OC(=O)c2cccc(Br)c2)c1S(=O)(=O)c1ccccc1,0%,2%,.,.,.,.
COC(=O)c1ccccc1NC(=S)N(Cc1ccc2c(c1)OCO2)Cc1cc2ccc(C)cc2[nH]c1=O,?,?,-7%,-16,-5%,5.8µM*
COc1ccc(C(=O)N2CCN(S(=O)(=O)c3ccc4c(c3)OCCO4)CC2)cc1OC,-25%,-17%,-2%,-26,-10%,-25%
COc1ccc(C(=O)NC(=S)NNC(=O)c2ccco2)cc1,18µM*,21µM*,-26%,48,?,-11%
CC1CC(C)(C)CC2(C1)NC(=O)N(CC(=O)N1CCN(S(=O)(=O)c3cccs3)CC1)C2=O (stereo unspecified),?,?,5%,5,3%,-3%
CCC(C)C(=O)OC1CCC=C2C=CC(C)C(CCC3CC(O)CC(=O)O3)C21 (stereo unspecified),?,23µM*,12µM*,68,?,.
CCOc1ccc(C(=O)NCCCN(CC)CC)cc1,-4%,2%,0%,10,12%,1%
COc1ccc(C)cc1NC(=O)CO/N=C(\N)CC(=O)NC1CCCCC1,1%,4%,2%,-4,3%,-2%
Cc1cc(C(=O)Nc2ccccc2C)c2ccccc2n1,-3%,-7%,3%,2,1%,7%
O=C(COc1ncnc2ccccc12)Nc1cc([N+](=O)[O-])ccc1F,-3%,3%,9%,-4,0%,?
Cc1ccc(Cc2c(-c3ccccc3)nc3cc(C)c(Br)c(C)n23)cc1,?,?,-10%,22,-3%,.
O=C(O)CCC1(CCC(=O)O)CCCC(CCC(=O)O)(CCC(=O)O)C1=O,-15%,-6%,20%,2,9%,.
Cc1cccc(NC(=O)CSCC(=O)Nc2cc(Cl)ccc2N2CCN(C)CC2)c1,?,?,15µM*,-79*,15µM*,-2%
O=Nc1c(O)[nH]c2ccc(Cl)cc12,-19%,?,-9%,-72*,-12%,-1%
CSCCC(NS(=O)(=O)c1ccc(C)cc1)C(=O)N1CCCCCCC1 (stereo unspecified),?,16µM*,0%,-4,6%,1%
COc1cc(Cl)c(C)cc1NC(=O)Cn1cc(S(=O)(=O)N2CCC(C)CC2)c2ccccc2c1=O,-16%,-20%,.,.,.,.
Cc1cc2[nH]c3c4ccccc4nc(C)c3c2cc1C,3.7µM*,2.6µM*,15µM*,-112*,?,.
SMILES,DT40 TDP1 CPT,TDP1 cell noCPT,HT1080-NT tox,IL1B secr inh,HT1080 IDH1KD tx,ELG1 repair inh
Cn1c(SCC(=O)N2CCN(c3ccccc3)CC2)nnc1-c1cc2ccccc2o1,?,-28%,-7%,-2,-16%,13µM*
O=C(OCC(=O)N1CCc2ccccc21)c1cncc(Br)c1,-2%,1%,24%,13,4%,13%
Cc1ccc(C)c(NC(=O)CN(C)C(=O)c2ccccc2OCc2c(C)noc2C)c1,-18%,0%,1%,-7,-1%,1%
O=S(=O)(Nc1ccc(-c2ccc3nncn3n2)cc1)c1ccc(Cl)s1,6%,-11%,-7%,26,-2%,5%
c1ccc(Nc2nc3ccccc3n3nnnc23)cc1,?,?,-12%,58,-7%,?
Cc1ccc(-n2c(-c3ccccc3)cc(/C=N/NC(=O)CC#N)c2-c2ccccc2)cc1,.,.,.,.,.,-10%
Cc1ccc(S(=O)(=O)N2CCN(c3nc(-n4c(=O)[nH]c5ccccc54)nc4ccccc34)CC2)cc1,11µM*,13µM*,-8%,.,-6%,.
CC(C)(C)N1CCC1CN (stereo unspecified),-4%,-2%,27%,-17,24%,-3%
COc1ccccc1C(CNC(=O)C1CCN(C(=O)Nc2ccccc2)CC1)N1CCCC1 (stereo unspecified),-2%,14%,4%,-3,3%,?
COc1ccccc1N(C)S(=O)(=O)c1ccc(C(=O)OCC(=O)c2c[nH]c3ccccc23)cc1,?,?,-4%,-3,0%,?
CC1=Nc2cc(C(=O)NCCCOC(C)C)ccc2Sc2ccc(C)cc21,5.2µM*,4.6µM*,0.73µM*,43,1µM*,?
Cc1nn(-c2ccccc2)c(C)c1C(=O)OC(C)C(=O)NC1CCCCC1 (stereo unspecified),16µM*,10µM*,21µM*,?,-14%,?
COc1cc(-c2cc(NC(C)=O)c3ncc(-c4ccc(C(C)=O)cc4)n3c2)cc(OC)c1OC,29µM*,?,-29%,-64*,?,.
COc1ccc(-c2cc(N)n(S(=O)(=O)c3ccc(C)cc3)n2)c(OC)c1,-50%,-51%,-3%,16,-3%,?

# Bioassay records deposited in PubChem BioAssay by National Center for Advancing Translational Sciences (NCATS).
